The values below come from PubChem BioAssay (NCATS).

Records with an inconclusive call do not appear. The source made the active and inactive calls. Unless noted, calls come from the whole dose curve; as a rule, active = well fitted curve in the direction sought with a large enough effect; inconclusive = small, poorly fitted or top-dose-only effect, or another doubt; inactive = no such curve, though single readings can be large; an effect the other way counts as inactive or inconclusive.

Experiment [1] deals with Transient receptor potential cation channel subfamily V member 1 (Homo sapiens) (UniProt Q8NER1). Put plainly: HTS Assay for Compounds that Act as Enhancers of the Vanilloid Receptor 1 (AID 488979). Note: 0% is about no effect. An outline of the steps:
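Calcium influx kinetics via Fluo-8 (480/520 nm) in TRPV1-expressing cells, 2000/well cultured overnight at 35.5C. Compound-alone read 3 min (agonist phase), followed by EC20 capsaicin challenge for 2 min (enhancer phase).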

In experiment [2] the target is Thyrotropin receptor (Homo sapiens) (UniProt P16473). Put plainly: qHTS Assay for Antagonists of the Thyroid Stimulating Hormone Receptor (AID 488980). Note: series mostly up to about 58 µM; 0% is about no effect. An outline of the steps: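 TSHR-HEK293 cells; 70 uM RO 20-1724 PDE inhibitor; compound + EC80 TSH (4 nM final); anti-cAMP cryptate antibody/cAMP-d2 in lysis buffer, 30 min RT; HTRF 665/620 nm read.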
A general note: In qHTS, concentration-response curves come from the screen itself.

For experiment [3], the target named is D(1A) dopamine receptor (Homo sapiens) (UniProt P21728). Put plainly: HTS Assay for Allosteric Agonists of the Human D1 Dopamine Receptor: Primary Screen for Agonists (AID 488981). Note: 0% is about no effect. An outline of the steps:
(§1)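 Calcium flux in an inducible, force-coupled HEK293 Trex D1 line (overnight at 30 C): agonist mode is the 180 s kinetic read after compound; potentiator mode is the following 180 s read after dopamine at EC20.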

Experiment [4] has the same target. Put plainly: HTS Assay for Allosteric Agonists of the Human D1 Dopamine Receptor: Primary Screen for Potentiators (AID 488982). Note: 0% is about no effect. An outline of the steps: as §1
Experiment [5] has the same target. Put plainly: HTS Assay for Allosteric Agonists of the Human D1 Dopamine Receptor: Primary Screen for Antagonists (AID 488983).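 Note: calcium flux response to an EC80 dopamine challenge measured with no-wash dye; % is set by controls: 0 for no effect and ±100 for the full control effect; nearly all actives have a fitted effect of over 65% in size.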 The method, boiled down:
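Screening of inducible HEK293 T-REx D1 cells: compound first, EC80 dopamine 180 s later, each phase read kinetically for calcium over 180 s.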

A short description of experiment [6]: Validation screen for small molecules that induce genotoxicity in human embryonic kidney (HEK293T) cells expressing luciferase-tagged ELG1 (AID 493106). Note: 0% is about no effect. The method, boiled down: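 Reporter-gene quantitative HTS in HEK293T cells carrying luciferase-tagged ELG1, whose level climbs under genotoxic stress. Compound exposure lasts 16 hr at 37 °C before luciferase detection.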

Experiment [7] concerns the target ATPase family AAA domain-containing protein 5 (Homo sapiens) (UniProt Q96QE3). Put plainly: Validation screen for small molecules that inhibit ELG1-dependent DNA repair in human embryonic kidney (HEK293T) cells expressing luciferase-tagged ELG1 (AID 493107).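 Note: cells co-treated with the DNA-damaging agent 5-fluorouridine alongside compound; series mostly up to about 46 µM; % is set by controls: 0 for no effect and ±100 for the full control effect; inhibitors lower the ELG1-luciferase luminescence signal; nearly all actives have a fitted effect of over 70% in size.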 The method, boiled down: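 Quantitative HTS in HEK293T cells carrying luciferase-tagged ELG1, stimulated with 5-fluorouridine alongside compound for 16 hr. Loss of luciferase signal marks inhibition of ELG1 response.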

The nature of experiment [8]: Nrf2 qHTS screen for inhibitors: Validation (AID 493153; active = well fitted inhibition curve with a large enough effect in the main read-out, with a control signal flat, not every such curve was filed as active). The note with it: Potency: luciferase luminescence; viability change: measured here: cytotoxicity max response. The method, boiled down: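 Dose-response validation uses reporter A549 cells with firefly luciferase under an antioxidant response element. Compounds stay on cells 18-24 h at 37°C, and luminescence indicates Nrf2-driven transcription.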

Experiment [9] has as its target Galactokinase (Homo sapiens) (UniProt P51570). Put plainly: qHTS Validation Assay for Inhibitors of Human Galactokinase (GALK) (AID 493189). Note: 0% is about no effect. The method, boiled down:
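Luminescence from leftover ATP (Kinase-Glo Plus, 10 min) served as read-out after a 1 h room-temperature reaction of 5 nM GALK, 100 uM galactose and 35 uM ATP at pH8.0.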

Experiment [10] addresses Peptidyl-prolyl cis-trans isomerase NIMA-interacting 1 (Homo sapiens) (UniProt Q13526). Put plainly: qHTS Validation Assay to Find Inhibitors of Pin1 (AID 504536; active = well fitted inhibition curve with a large enough effect in the polarisation, with a control signal flat, not every such curve was filed as active; the % refers to the polarisation;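 note: 0% = full Pin1 enzyme wells and -100% = no-enzyme wells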). The method, boiled down: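 Fluorescence polarization competition: compounds (titration) displace HiFluor-488-labeled Pin1-1b peptide from Pin1 (0.3 uM final) in pH 7.5 HEPES buffer with DTT, 10 min at room temperature; %Activity normalized to no-enzyme wells, curves fitted.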

In experiment [11] the target is Phosphoglycerate kinase, glycosomal (Trypanosoma brucei brucei) (UniProt P07378). Put plainly: qHTS Validation Assay to Find Inhibitors of Phosphoglycerate Kinase (AID 504547).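 Note: control wells lack PGK and mark full inhibition.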 The method, boiled down:
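Inhibition of the enzyme is judged by a Kinase-Glo Plus luminescent signal following a one-hour incubation at room temperature. Because 1,3-BPG is unstable, it is made in situ by GAPDH at 100nM final; no-PGK wells define the baseline.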

Experiment [12] addresses phosphoglycerate mutase (Leishmania major) (UniProt Q4Q090). Put plainly: qHTS Validation Assay to Find Inhibitors of Phosphoglycerate Mutase (AID 504548). Note: series mostly up to about 58 µM; % is set by controls: 0 for no effect and ±100 for the full control effect. To be noted: Potency: inhibition qHTS. An outline of the steps: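 Lm PGAM at 1.25 nM final with substrate in 100 mM TEA pH 7.6, 5 mM MgCl2, 0.01% Tween-20; 45 min at room temperature. Kinase-GloPlus added, 10 min, end-point luminescence read.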

The target of experiment [13] is Ubiquitin carboxyl-terminal hydrolase 1 (Homo sapiens) (UniProt O94782). Put plainly: Inhibitors of USP1/UAF1: Pilot qHTS (AID 504865).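 Note: rhodamine fluorescence freed from ubiquitin-rhodamine substrate followed over time; top concentration of the series differs between compounds; % is set by controls: 0 for no effect and ±100 for the full control effect; nearly all actives have a fitted effect of over 35% in size.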 The method, boiled down: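 1nM USP1/UAF1 + cpd, 15 min RT; start w/ Ub-Rho 150nM final; kinetic FL 480/540 nm, 6 reads q60 s. Buffer 50mM HEPES pH 7.8, 0.5mM EDTA, 1mM TCEP, 0.01% Tween-20, 0.1 mg/ml BSA.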
Experiment [14] is described as follows: qHTS for Inhibitors of ATXN expression: Validation of Cytotoxic Assay (AID 588349).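 Note: cells exposed to compound for 72 hr; % is set by controls: 0 for no effect and ±100 for the full control effect.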 The method, boiled down:
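HEK293, compound dose series, 72 hr / 37 degrees C; viability via CellTiter Glo (intracellular ATP).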

A short description of experiment [15]: qHTS for Inhibitors of ATXN expression: Validation (AID 588378). Note: series mostly up to about 57 µM; % is set by controls: 0 for no effect and ±100 for the full control effect; nearly all actives have a fitted effect of over 75% in size. The method, boiled down: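 Cells: HEK293-ATXN2-FFLuc, phenol-red free DMEM, 2 h attachment. Compound pin-transfer, 24 h, 37 degrees C, 5% CO2. CellTiter-Fluor 30 min, Ex405/Em525; Bright-Glo 5 min, luminescence 2 s exposure.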
Experiment [16] addresses Thyrotropin-releasing hormone receptor (Homo sapiens) (UniProt P34981). Put plainly: qHTS for Small Molecule Agonists and Allosteric Enhancers of Human TRH Receptor: Validation Screen for Agonists (AID 493127;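 active = calcium activation more than 3 SD above the typical response in the agonist read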;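 note: intracellular calcium rise by fluo-8 fluorescence before TRH EC20 addition; 0% is about no effect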). To be noted: TRH receptor agonist cell assay; at 2 µM; stronger effect = higher value. An outline of the steps:
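Gq-coupled calcium mobilization in TRHR cells after compound addition, monitored kinetically with fluo-8 dye on an FDSS reader.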

The nature of experiment [17]: qHTS for Inhibitors of Cell Surface uPA Generation: Validation Assay (AID 493164).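 Note: RAW 264.7 macrophage cells exposed to compound for 18 h; 0% is about no effect.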 The method, boiled down:
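RAW 264.7, 4000 cells/well, o/n plating; cpd 7-pt 1:5 dilution 2.45 nM–38.3 uM final; 18 h, 37 C/5% CO2; ATP-Lite, 5 s luminescence exposure.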

The nature of experiment [18]: Validation screen for small molecules that induce DNA re-replication in SW480 colon adenocarcinoma cells (AID 504364). Note: 0% is about no effect. The method, boiled down: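 Cells are treated 48 hr with test compound, stained 40 min with Hoechst at 37 C, and scanned for nuclear fluorescence; compounds inducing re-replication increase nuclei with elevated intensity.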

Chain of Ubiquitin carboxyl-terminal hydrolase 1 (Homo sapiens) (O94782 whole entry, looked up): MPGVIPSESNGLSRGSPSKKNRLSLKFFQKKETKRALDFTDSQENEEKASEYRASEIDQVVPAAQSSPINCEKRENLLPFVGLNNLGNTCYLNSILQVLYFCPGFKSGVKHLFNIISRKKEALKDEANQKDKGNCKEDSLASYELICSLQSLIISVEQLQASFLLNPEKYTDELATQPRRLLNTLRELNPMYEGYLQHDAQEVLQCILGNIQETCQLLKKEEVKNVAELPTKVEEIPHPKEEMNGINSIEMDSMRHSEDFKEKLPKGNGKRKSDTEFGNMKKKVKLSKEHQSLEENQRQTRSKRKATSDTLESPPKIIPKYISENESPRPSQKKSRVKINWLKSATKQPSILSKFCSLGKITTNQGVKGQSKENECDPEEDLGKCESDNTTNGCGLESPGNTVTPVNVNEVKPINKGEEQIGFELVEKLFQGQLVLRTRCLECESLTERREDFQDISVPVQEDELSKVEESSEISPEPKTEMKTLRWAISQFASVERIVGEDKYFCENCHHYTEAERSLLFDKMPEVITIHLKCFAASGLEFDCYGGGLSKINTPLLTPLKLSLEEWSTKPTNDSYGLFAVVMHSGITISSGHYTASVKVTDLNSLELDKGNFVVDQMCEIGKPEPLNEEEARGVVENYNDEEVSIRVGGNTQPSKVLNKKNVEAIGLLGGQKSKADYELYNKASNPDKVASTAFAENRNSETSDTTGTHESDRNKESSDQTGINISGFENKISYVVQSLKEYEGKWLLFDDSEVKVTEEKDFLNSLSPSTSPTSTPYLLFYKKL
Chain of Phosphoglycerate kinase, glycosomal (Trypanosoma brucei brucei) (P07378 whole entry, looked up): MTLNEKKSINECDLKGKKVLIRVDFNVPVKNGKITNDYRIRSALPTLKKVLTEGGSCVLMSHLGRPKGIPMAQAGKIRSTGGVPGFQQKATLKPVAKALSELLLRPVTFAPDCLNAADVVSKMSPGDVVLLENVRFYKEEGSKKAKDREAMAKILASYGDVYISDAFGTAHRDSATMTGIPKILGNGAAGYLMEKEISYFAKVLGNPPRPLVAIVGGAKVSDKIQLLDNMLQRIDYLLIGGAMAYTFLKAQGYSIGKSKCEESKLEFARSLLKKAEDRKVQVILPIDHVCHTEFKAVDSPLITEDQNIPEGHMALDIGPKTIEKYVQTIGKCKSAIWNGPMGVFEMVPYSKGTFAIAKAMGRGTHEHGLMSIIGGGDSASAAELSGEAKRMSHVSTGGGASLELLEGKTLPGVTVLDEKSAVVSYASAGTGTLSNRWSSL
Chain of phosphoglycerate mutase (Leishmania major) (Q4Q090 1-553): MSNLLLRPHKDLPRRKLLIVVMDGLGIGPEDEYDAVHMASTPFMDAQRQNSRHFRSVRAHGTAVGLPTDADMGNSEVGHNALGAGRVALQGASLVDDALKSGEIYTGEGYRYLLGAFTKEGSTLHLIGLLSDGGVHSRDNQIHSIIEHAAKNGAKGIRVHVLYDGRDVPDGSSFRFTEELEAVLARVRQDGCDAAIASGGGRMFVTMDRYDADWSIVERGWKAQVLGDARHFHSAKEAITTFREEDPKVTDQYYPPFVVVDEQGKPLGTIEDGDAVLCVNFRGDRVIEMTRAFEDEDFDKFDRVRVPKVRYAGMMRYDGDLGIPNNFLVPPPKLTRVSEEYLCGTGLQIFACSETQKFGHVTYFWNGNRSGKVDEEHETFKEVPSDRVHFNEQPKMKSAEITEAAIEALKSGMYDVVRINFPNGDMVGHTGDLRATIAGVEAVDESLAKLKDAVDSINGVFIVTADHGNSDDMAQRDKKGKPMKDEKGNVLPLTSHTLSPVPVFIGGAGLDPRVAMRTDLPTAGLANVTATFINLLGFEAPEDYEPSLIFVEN
Chain of ATPase family AAA domain-containing protein 5 (Homo sapiens) (Q96QE3 whole entry, looked up, the tested form may be a part): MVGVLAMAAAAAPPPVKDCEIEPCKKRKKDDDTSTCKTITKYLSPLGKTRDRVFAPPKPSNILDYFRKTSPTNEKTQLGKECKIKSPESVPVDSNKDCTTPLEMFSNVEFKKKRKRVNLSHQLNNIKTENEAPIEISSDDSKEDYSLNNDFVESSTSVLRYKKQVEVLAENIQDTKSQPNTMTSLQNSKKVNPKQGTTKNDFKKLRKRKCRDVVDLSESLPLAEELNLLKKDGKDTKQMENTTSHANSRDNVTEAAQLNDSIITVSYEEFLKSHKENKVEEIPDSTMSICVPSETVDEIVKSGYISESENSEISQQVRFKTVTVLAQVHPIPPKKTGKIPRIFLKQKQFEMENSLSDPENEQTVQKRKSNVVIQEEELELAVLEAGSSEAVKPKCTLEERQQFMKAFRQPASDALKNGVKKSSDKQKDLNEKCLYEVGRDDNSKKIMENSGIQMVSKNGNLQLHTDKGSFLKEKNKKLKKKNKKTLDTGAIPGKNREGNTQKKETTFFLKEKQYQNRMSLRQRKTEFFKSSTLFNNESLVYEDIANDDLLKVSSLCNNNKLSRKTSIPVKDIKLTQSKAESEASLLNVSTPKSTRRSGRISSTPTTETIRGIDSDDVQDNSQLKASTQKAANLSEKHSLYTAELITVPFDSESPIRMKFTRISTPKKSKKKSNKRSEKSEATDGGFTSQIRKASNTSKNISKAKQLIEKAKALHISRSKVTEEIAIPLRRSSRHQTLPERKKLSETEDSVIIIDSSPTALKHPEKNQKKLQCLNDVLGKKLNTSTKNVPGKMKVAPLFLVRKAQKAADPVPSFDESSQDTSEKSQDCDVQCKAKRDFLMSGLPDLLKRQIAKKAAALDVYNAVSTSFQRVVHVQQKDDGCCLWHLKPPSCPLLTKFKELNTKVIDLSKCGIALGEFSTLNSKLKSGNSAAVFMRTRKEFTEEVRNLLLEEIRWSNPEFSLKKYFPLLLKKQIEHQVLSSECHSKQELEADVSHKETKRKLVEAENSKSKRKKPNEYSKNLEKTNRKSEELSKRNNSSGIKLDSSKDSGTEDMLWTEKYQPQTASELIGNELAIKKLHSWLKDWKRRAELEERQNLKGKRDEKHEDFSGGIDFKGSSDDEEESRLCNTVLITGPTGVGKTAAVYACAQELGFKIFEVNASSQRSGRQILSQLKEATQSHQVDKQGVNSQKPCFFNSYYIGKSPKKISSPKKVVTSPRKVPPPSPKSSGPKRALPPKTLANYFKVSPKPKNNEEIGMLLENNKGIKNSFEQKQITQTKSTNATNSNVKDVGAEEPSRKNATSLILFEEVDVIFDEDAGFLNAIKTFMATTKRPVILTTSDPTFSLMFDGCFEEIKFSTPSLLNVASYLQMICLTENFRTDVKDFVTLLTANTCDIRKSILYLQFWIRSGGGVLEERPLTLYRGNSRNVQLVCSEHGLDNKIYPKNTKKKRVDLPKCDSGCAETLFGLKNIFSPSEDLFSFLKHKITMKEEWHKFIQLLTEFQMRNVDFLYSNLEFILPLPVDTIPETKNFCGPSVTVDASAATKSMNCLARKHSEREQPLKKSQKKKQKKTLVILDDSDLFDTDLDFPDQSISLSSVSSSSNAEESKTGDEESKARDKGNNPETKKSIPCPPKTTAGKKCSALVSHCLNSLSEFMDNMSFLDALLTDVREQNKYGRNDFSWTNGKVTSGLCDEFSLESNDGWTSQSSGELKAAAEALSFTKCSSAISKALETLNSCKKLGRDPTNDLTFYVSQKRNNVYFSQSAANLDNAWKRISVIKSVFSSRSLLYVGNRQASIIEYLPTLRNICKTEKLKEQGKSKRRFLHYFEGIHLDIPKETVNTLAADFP
Chain of Galactokinase (Homo sapiens) (P51570 whole entry, looked up): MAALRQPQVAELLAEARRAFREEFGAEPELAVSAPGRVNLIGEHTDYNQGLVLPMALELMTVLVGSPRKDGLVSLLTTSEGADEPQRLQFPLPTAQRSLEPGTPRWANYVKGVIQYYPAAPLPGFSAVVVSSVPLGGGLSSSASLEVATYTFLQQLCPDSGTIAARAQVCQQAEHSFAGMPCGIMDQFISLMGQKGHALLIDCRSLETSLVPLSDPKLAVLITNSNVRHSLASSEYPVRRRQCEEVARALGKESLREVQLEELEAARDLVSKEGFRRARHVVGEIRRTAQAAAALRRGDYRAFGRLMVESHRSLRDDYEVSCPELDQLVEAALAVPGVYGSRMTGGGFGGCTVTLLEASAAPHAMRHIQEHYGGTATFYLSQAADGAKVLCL
Chain of Peptidyl-prolyl cis-trans isomerase NIMA-interacting 1 (Homo sapiens) (Q13526 whole entry, looked up): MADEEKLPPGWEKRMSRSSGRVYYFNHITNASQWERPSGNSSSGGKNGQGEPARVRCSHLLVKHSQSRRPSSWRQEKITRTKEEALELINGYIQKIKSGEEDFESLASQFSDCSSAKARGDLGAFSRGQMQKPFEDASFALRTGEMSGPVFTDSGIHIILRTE
Chain of Thyrotropin receptor (Homo sapiens) (P16473 whole entry, looked up): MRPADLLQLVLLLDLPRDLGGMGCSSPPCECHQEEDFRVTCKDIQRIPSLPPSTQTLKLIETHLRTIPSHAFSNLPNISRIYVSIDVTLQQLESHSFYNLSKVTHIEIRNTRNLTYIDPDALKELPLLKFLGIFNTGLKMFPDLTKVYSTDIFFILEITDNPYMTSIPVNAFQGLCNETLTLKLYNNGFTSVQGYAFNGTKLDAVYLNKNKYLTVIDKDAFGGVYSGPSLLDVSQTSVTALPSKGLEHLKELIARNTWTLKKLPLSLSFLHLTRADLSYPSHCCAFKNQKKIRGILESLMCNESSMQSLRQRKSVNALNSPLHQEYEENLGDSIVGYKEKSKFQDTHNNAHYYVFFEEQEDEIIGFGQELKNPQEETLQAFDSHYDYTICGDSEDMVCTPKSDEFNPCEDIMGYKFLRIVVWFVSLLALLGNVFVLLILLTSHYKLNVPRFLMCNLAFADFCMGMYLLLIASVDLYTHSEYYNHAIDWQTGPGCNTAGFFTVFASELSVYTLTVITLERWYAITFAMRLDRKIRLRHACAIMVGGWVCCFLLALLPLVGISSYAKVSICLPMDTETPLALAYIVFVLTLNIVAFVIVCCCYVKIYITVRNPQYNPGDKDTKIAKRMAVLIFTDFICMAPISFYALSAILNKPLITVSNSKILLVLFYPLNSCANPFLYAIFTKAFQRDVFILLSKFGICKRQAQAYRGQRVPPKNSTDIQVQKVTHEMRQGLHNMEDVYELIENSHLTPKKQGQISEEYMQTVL

As to `NC1CONC1=O` (configuration not stated), the result in experiment [1] and in [2] was inactive. The Potency result in experiment [3], in experiment [4], in experiment [5], in experiment [6], in experiment [7] and in experiment [8] was “inactive” throughout. The Potency result in [9], in [10], in [11], in experiment [12], in experiment [13] and in experiment [14] was “inactive” each time. Also, the Potency entry in [15] is “inactive”. For the same compound, in experiment [8], the viability change came to 2.91%.
As for `O=c1ccc2c(OCCCCc3ccccc3)c3ccoc3cc2o1`, the outcome in experiment [1], in experiment [2] and in experiment [17] was inactive. Besides, the Potency entry in [3], in experiment [4], in experiment [5], in experiment [6], in experiment [8] and in [9] was “inactive” throughout. In addition, the Potency result in [18], in [10], in experiment [12], in experiment [13] and in [15] was “inactive” in each case. For the same compound, the activation in experiment [16] was -9.69% (inactive). In addition, in experiment [8], the viability change is 4.36%.
On to `NC1C=CC=C(C(=O)O)C1` (configuration not stated), for which the outcome in experiment [1], in experiment [2] and in experiment [17] was inactive. Besides, the Potency entry in [3], in experiment [4], in experiment [5], in experiment [7], in experiment [8] and in experiment [18] was “inactive” throughout. Besides, the Potency entry in experiment [10], in experiment [11], in experiment [12], in [13], in [14] and in experiment [15] was “inactive” throughout. Moreover, the activation in [16] was -0.125% (inactive). The viability change in [8] is 17.7%.
As for `C=CCN1CCc2cc(O)c(O)cc2C(c2ccccc2)C1` (configuration not stated), the outcome in [1], in [2] and in experiment [17] was inactive. Further, the Potency entry in [3], in [4], in [6], in [7], in [8] and in [9] was “inactive” each time. Besides, the Potency entry in [18], in experiment [10], in experiment [11], in experiment [12] and in experiment [13] was “inactive” throughout. In experiment [16], the activation is 1.38% (inactive). The viability change in [8] was -2.64%.
In the case of `NC1CCN(O)C1=O` (configuration not stated), the outcome in experiment [1], in experiment [2] and in [17] was inactive. For the same compound, the Potency result in experiment [3], in experiment [4], in [5], in [8], in [9] and in [18] was “inactive” in each case. For the same compound, the Potency result in experiment [10], in [11], in experiment [12], in experiment [14] and in experiment [15] was “inactive” in each case. Also, the activation in experiment [16] is 0.875% (inactive). In experiment [8], the viability change was found to be 4.05%.
Take `CCCC[C@@]1(C2CCCC2)Cc2cc(OCC(=O)O)c(Cl)c(Cl)c2C1=O`: the result in [1], in experiment [2] and in [17] was inactive. Besides, the Potency result in experiment [3], in [4], in [5], in [7], in [8] and in experiment [9] was “inactive” throughout. The Potency entry in experiment [10], in experiment [11], in experiment [12] and in experiment [14] was “inactive” each time. Further, the activation in experiment [16] was 1.19% (inactive). Also, the viability change in experiment [8] was -6.32%.
For the compound `CNC(=O)c1cc2c(cn1)[nH]c1ccccc12`, the result in [1], in [2] and in experiment [17] was inactive. Besides, the Potency entry in experiment [3], in experiment [4], in experiment [5], in experiment [8], in [18] and in experiment [10] was “inactive” throughout. Moreover, the Potency entry in experiment [11], in experiment [12], in experiment [13], in experiment [14] and in experiment [15] was “inactive” each time. Besides, the activation in experiment [16] is 0.75% (inactive). In addition, the viability change in experiment [8] is -3.36%.
Turning to `C=CC1(C)CC(=O)C2(O)C(C)(O1)C(OC(C)=O)C(O)C1C(C)(C)CCC(O)C12C` (configuration not stated), the result in [1], in experiment [2] and in [17] was inactive. For the same compound, the Potency entry in experiment [3], in [4], in experiment [5], in experiment [7], in experiment [8] and in experiment [18] was “inactive” in each case. Also, the Potency result in experiment [10], in experiment [11], in experiment [12], in experiment [13] and in [15] was “inactive” throughout. Besides, the viability change in [8] was found to be 4.77%.
